These results are taken from PubChem BioAssay (Tox21).

Values without a mark were called inactive. Results filed as inconclusive are left out. Active and inactive are the calls of the source. Unless noted, calls follow the shape of the dose curve; as a rule, active = well fitted curve in the direction sought with a large enough effect in the repeat runs; inconclusive = weak or mixed curves; inactive = no such curve, though single readings can be large; an effect the other way counts as inactive or inconclusive.

Assay [1] is described as follows: A CellTox Green Cytotoxicity Assay to monitor cytotoxicity in HepG2 cells - 0 hour (AID 1224882). Also: nearly all actives have a fitted effect of over 35% in size. Also: potency is read from the fitted curve at half-maximal effect. An outline of the steps: (§1)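 Cytotoxicity was tracked as dead-cell DNA fluorescence in HepG2 cells treated with test compounds at 37 C; each time-point value comes from one kinetic series spanning 0, 8, 16, 24, 32 and 40 h.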
Assay [2] is described as follows: A CellTox Green Cytotoxicity Assay to monitor cytotoxicity in HEK293 cells - 8 hour (AID 1224884). Also: nearly all actives have a fitted effect of over 35% in size. An outline of the steps:
(§2)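 Real-time, in one plate: 600 HEK293 cells/well with dead-cell DNA dye, pinned compound after 5 h, 37 C incubation over 40 h; viable cells give no appreciable fluorescence.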

Assay [3] is described as follows: qHTS RealTime-Glo MT Cell Viability Assay in HEK293 cells - 24 hour (AID 1224886). Also: nearly all actives have a fitted effect of over 50% in size. Also: potency is read from the fitted curve at half-maximal effect. An outline of the steps: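 Tox21 10K qHTS, HEK293, 600 cells/well, RealTime-Glo reagent co-dispensed with cells; 5 h preincubation, compound by pintool, 37 C, luminescence at 0–40 h.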
Assay [4] in a line: qHTS RealTime-Glo MT Cell Viability Assay in HEK293 cells - 8 hour (AID 1224887). Also: nearly all actives have a fitted effect of over 50% in size. Also: potency is read from the fitted curve at half-maximal effect. The essentials:
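Kinetic, non-lysing viability readout. Seed HEK293 (600/well) with reagent, incubate 5 h at 37 C/5% CO2, pin 23 nL compound in DMSO, incubate at 37 C, read luminescence at 0, 8, 16, 24, 32, 40 h.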
On the technique in general: qHTS replaces the single test concentration by a dilution series.

A short description of assay [5]: A CellTox Green Cytotoxicity Assay to monitor cytotoxicity in HEK293 cells - 16 hour (AID 1224888). Also: nearly all actives have a fitted effect of over 35% in size. The essentials: as §2
Assay [6] in a line: qHTS RealTime-Glo MT Cell Viability Assay in HepG2 cells - 0 hour (AID 1224889). Also: nearly all actives have a fitted effect of over 50% in size. The essentials: (§3)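 Cells + NanoLuc/prosubstrate dispensed (600 cells/well) → 5 h at 37 C/5% CO2 → compounds in DMSO transferred → 40 h incubation at 37 C, luminescence read at 0, 8, 16, 24, 32, 40 h.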
The nature of assay [7]: qHTS assay to identify small molecule antagonists of the estrogen receptor alpha (ER-alpha) signaling pathway using the BG1 cell line in the presence of 0.1 nM 17-beta-estradiol - cell viability counter screen (AID 1259241). Also: nearly all actives have a fitted effect of over 40% in size. The essentials: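 VM7Luc4E2 cells (endogenous full-length ER-alpha, 4xERE-luciferase), cultured 5 days in charcoal-stripped serum, exposed to compounds with 0.1 nM 17beta-estradiol (final) for 22 hr at 37C. Viability read in same wells as live-cell protease fluorescence after 30 min.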

Assay [8] can be described thus: qHTS assay to identify small molecule antagonists of the androgen receptor (AR) signaling pathway using the MDA cell line in the presence of 0.5 nM R1881 - cell viability counter screen (AID 1259242). Also: nearly all actives have a fitted effect of over 45% in size. An outline of the steps:
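Cells seeded at 3,000/well and allowed 5 hr at 37C, 0% CO2 before compound transfer and R1881 (0.5 nM final) addition; 16 hr later, live-cell protease fluorescence indicated cytotoxicity.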

Assay [9] has as its target Androgen receptor (Homo sapiens) (UniProt P10275). Put plainly: qHTS assay to identify small molecule antagonists of the androgen receptor (AR) signaling pathway using the MDA cell line in the presence of 0.5 nM R1881 (AID 1259243). Also: nearly all actives have a fitted effect of over 50% in size. The essentials: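 Luminescence from an AR/GR-responsive MMTV-luciferase construct in MDA-kb2 breast carcinoma cells, read 30 min after ONE-Glo, following 16 hr co-treatment with compounds and 0.5 nM R1881.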

The target in assay [10] is Estrogen receptor (Homo sapiens) (UniProt P03372). Put plainly: qHTS assay to identify small molecule antagonists of the estrogen receptor alpha (ER-alpha) signaling pathway using the BG1 cell line in the presence of 0.1 nM 17-beta-estradiol (AID 1259244). Also: nearly all actives have a fitted effect of over 50% in size. An outline of the steps:
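Luciferase signal from VM7Luc4E2 ERE-reporter cells, co-dosed with test compound and 0.1 nM final 17beta-estradiol for 22 h, read with ONE-Glo.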

Assay [11] can be described thus: qHTS assay to identify small molecule phospholipidosis (PLD) inducers (AID 1259344; active = well fitted curve in the direction sought with a large enough effect; an effect the other way counts as inactive or inconclusive). An outline of the steps:
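Read-out is LipidTOX Red fluorescence (ex 595/em 615) imaged in HepG2 cells after 24 h compound exposure at 37 C, with Hoechst nuclear counterstain (ex 352/em 461) allowing per-cell normalisation.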

Assay [12] is described as follows: qHTS assay to identify small molecule HDAC inhibitors (AID 1259364). Also: potency is read from the fitted curve at half-maximal effect.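 Also: wild-type HCT-116 cells with endogenous class I/II HDAC activity; nearly all actives have a fitted effect of over 45% in size.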 An outline of the steps: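 HCT-116 wt cells, 1,500/well, overnight attach. Compounds (DMSO) 2 h, 37 °C. HDAC-Glo I/II, 30 min RT. Luminescence.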
Assay [13] in a line: qHTS assay to identify small molecule HDAC inhibitors - cell viability counter screen (AID 1259365). An outline of the steps:
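Wild-type HCT-116 cells, 1,500/well, cultured overnight, then compound-treated 2 h at 37 C. Viability measured as ATP luminescence with CellTiter-Glo after 30 min at room temperature.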

Assay [14] can be described thus: qHTS assay to identify small molecule agonists of the sonic hedgehog signaling (Shh) pathway - cell viability counter screen (AID 1259366). Also: nearly all actives have a fitted effect of over 50% in size. The essentials: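 NIH/3T3-derived Gli1-Luc reporter cells, 2,000 per well, received compound after 4 h and were treated about 23 h at 37C. Viability measured in the same wells by CellTiter-Fluor fluorescence after 1 h.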
Assay [15] in a line: qHTS assay to identify small molecule agonists of the sonic hedgehog signaling (Shh) pathway (AID 1259368; calls by dose curve;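 also: NIH/3T3-derived 3T3Gli1-Luc cells carrying a stable Gli1-driven firefly luciferase reporter; series mostly up to about 92 µM; nearly all actives have a fitted effect of over 15% in size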). An outline of the steps: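 Following a 24 hr incubation with DMSO-dissolved compounds at 37 C, 5% CO2, Gli1-Luc NIH/3T3-derived cells received luciferase reagent for 30 min at room temperature prior to luminescence measurement.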
The nature of assay [16]: qHTS assay to identify small molecule antagonists of the sonic hedgehog signaling (Shh) pathway (AID 1259369; calls by dose curve; also: nearly all actives have a fitted effect of over 45% in size; also: potency is read from the fitted curve at half-maximal effect). The essentials:
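Read-out is luminescence from a firefly luciferase gene controlled by the Gli1 response element, in 3T3Gli1-Luc cells pre-incubated 4hr then exposed to compounds and conditioned medium for 24hr.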

The nature of assay [17]: qHTS RealTime-Glo MT Cell Viability Assay in HepG2 cells - 16 hour (AID 1224885). Also: nearly all actives have a fitted effect of over 50% in size. The essentials:
as §3

Assay [18] can be described thus: A CellTox Green Cytotoxicity Assay to monitor cytotoxicity in HepG2 cells - 8 hour (AID 1224890). Also: nearly all actives have a fitted effect of over 45% in size. An outline of the steps:
as §1

Assay [19] can be described thus: qHTS assay to identify small molecule antagonists of the sonic hedgehog signaling (Shh) pathway - cell viability counter screen (AID 1259367). Also: nearly all actives have a fitted effect of over 55% in size. An outline of the steps:
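Fluorescence read-out (CellTiter-Fluor, 1 hr at 37C) taken after 23 hr compound treatment of 3T3 Gli1-Luc cells stimulated with conditioned medium. Cells were seeded at 2,000 per well and pre-incubated 4 hr.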

Assay [20] in a line: A CellTox Green Cytotoxicity Assay to monitor cytotoxicity in HepG2 cells - 32 hour (AID 1224883). Also: nearly all actives have a fitted effect of over 50% in size. An outline of the steps: as §1

Chain of Estrogen receptor (Homo sapiens) (P03372 whole entry, looked up): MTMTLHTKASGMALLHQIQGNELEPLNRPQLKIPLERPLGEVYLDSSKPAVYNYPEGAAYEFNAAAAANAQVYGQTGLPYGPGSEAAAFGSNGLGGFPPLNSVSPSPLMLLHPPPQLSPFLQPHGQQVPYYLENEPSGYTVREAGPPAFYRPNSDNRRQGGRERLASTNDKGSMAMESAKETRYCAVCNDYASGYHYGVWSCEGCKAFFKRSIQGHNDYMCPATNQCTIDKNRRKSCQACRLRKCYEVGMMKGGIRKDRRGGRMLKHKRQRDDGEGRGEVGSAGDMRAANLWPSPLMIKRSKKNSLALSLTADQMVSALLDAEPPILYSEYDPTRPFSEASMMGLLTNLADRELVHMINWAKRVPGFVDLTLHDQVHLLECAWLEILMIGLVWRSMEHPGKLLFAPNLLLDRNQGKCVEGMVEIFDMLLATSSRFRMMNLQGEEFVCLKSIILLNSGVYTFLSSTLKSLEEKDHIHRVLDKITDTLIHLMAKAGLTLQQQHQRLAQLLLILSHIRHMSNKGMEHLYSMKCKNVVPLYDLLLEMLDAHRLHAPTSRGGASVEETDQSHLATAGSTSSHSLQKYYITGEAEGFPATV
Chain of Androgen receptor (Homo sapiens) (P10275 whole entry, looked up): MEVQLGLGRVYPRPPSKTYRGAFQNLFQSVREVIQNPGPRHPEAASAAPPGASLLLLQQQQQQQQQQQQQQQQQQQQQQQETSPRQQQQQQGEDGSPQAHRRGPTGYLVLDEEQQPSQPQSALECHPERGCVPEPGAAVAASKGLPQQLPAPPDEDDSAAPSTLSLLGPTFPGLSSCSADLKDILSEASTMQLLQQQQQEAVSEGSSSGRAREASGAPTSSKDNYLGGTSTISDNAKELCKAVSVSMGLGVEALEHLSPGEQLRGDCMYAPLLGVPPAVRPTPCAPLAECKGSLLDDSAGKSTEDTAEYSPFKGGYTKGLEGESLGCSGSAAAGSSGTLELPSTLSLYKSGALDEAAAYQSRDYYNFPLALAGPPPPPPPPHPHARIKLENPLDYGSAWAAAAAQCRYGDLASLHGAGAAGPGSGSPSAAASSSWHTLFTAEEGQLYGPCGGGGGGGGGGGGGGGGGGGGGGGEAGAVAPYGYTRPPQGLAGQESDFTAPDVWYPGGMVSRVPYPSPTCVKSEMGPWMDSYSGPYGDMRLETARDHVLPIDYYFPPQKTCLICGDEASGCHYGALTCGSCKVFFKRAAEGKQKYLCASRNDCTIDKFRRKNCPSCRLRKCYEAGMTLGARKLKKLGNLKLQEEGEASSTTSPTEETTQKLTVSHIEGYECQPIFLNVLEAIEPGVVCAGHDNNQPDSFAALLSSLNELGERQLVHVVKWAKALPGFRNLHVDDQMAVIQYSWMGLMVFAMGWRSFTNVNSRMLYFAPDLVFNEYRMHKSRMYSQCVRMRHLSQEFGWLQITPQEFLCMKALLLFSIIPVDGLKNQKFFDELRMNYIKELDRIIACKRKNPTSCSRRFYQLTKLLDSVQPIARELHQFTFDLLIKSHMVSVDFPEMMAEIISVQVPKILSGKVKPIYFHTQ

Turning to `O=C(O)[C@@H]1[C@H]2C[C@H]3c4[nH]c5ccccc5c4CCN3C[C@@H]2CC[C@@H]1O`, the Potency in [1] was 10.7 µM (active). Moreover, the Potency entry in assay [2], in assay [3], in assay [4], in assay [5], in assay [6] and in [7] was “inactive” in each case. Moreover, the Potency result in assay [8], in assay [9], in [10], in assay [11], in assay [12] and in assay [14] was “inactive” in each case. Further, the Potency entry in assay [16] is “inactive”. The call in assay [13] and in assay [15] was inactive.
Turning to `Cn1c(=O)c2c(ncn2CC(O)CO)n(C)c1=O` (centres undefined), the Potency result in assay [1], in assay [2], in assay [17], in assay [4], in [5] and in [6] was “inactive” in each case. The Potency entry in assay [18], in [8], in [11], in [12], in assay [14] and in assay [16] was “inactive” each time. Also, the compound was classed as inactive in [13] and in assay [15].
`Cc1cccc(Oc2ccccc2)c1`: the Potency result in assay [1], in [2], in assay [17], in assay [4], in assay [5] and in assay [6] was “inactive” throughout. Moreover, the Potency entry in assay [18], in [8], in [12], in assay [14], in [19] and in assay [16] was “inactive” throughout. The Potency in [3] is 47.8 µM (active). Also, the compound was called inactive in [13] and in [15].
Take `O=C(O)c1cn(C2CC2)c2cc(Cl)c(F)cc2c1=O`: the Potency result in [1], in assay [20], in assay [17], in [6], in assay [18] and in assay [7] was “inactive” in each case. Further, the Potency result in assay [8], in assay [9], in [10], in assay [12] and in assay [16] was “inactive” throughout. Also, the compound was classed as inactive in assay [13] and in [15].
Turning to `CCN(CC)CCc1nc(-c2ccccc2)no1`, the Potency result in assay [20], in assay [2], in assay [17], in assay [3], in [4] and in [5] was “inactive” throughout. Moreover, the Potency result in assay [6], in assay [18], in assay [7], in assay [8], in assay [10] and in assay [11] was “inactive” throughout. The Potency result in assay [12], in assay [14] and in assay [16] was “inactive” each time. The outcome in assay [13] and in [15] was inactive.
With `CN(C)CCCOc1nn(Cc2ccccc2)c2ccccc12`, the Potency result in assay [1], in assay [17], in assay [4], in assay [5], in [6] and in [18] was “inactive” throughout. Also, the Potency result in assay [7], in assay [8], in assay [11], in [12], in assay [19] and in [16] was “inactive” each time. Besides, the compound was classed as inactive in assay [13] and in assay [15].
For `CCCCCOC(=O)c1ccc(O)cc1`, the Potency result in assay [1], in assay [2], in assay [17], in [6], in [18] and in assay [7] was “inactive” each time. Also, the Potency entry in assay [8] and in [14] was “inactive” in each case. Further, the Potency was 44.2 µM (active) in [3], 44.2 µM (active) in [4], 24.6 µM (active) in assay [12] and 39 µM (active) in [16]. Moreover, the call in assay [13] and in assay [15] was inactive.
For `Oc1ccc(Cc2ccccc2)cc1`, the Potency entry in assay [1], in assay [2], in assay [17], in [6], in assay [18] and in assay [7] was “inactive” throughout. The Potency result in [8] and in assay [12] was “inactive” throughout. In addition, in assay [4], the Potency was 22.7 µM (active). In addition, the call in assay [13] and in assay [15] was inactive.
